Structures are written as SMILES. Compounds without any hit were thinned out: in the full panel of roughly 83,000, 20% have a hit.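 Values shown are percent growth following 48 h exposure of cells in 96-well plates to a single concentration of compound; below 10 was considered active.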 Values without a mark were called inactive. Active and inactive are the calls of the source.

The results in this text go back to PubChem BioAssay (NCI).

The assay relates to MDA-MB-468 breast. Put plainly: NCI-60 one-dose screen, 48 h (100 = growth as untreated, 0 = no growth, -100 = all killed). The following applies: 10 µM unless noted.
In the case of `Cc1cn(-c2cc(NC(=O)c3ccc(C)c(Nc4nccc(-c5cnccn5)n4)c3)cc(C(F)(F)F)c2)cn1`, the growth is 103%.
On to `CCCC(CCC)NCC(O)c1cc(-c2ccc(C(F)(F)F)cc2)nc(C(F)(F)F)c1` (centres undefined), for which the growth is -91.6% (active).
Take `Cn1cnc([N+](=O)[O-])c1S(=O)(=O)Oc1ccccc1`: the growth was 77.4%.
On to `CCN(CC)CCN1C(=O)c2cccc3c(-c4ccc5c(c4)ncn5C4CCCCC4)ccc(c23)C1=O`, for which the growth is -6.34% (active).
For the molecule `COc1ccc(-c2nnc(SCc3ccc(O)c4ncccc34)o2)cc1`, the growth was 51.2%.
With `Cc1nc2cccc(NCCCCC(=O)NO)c2c(=O)n1-c1ccccc1`, the growth is 54.6%.
For `COc1ccc2c(c1)C(=O)/C(=C/c1ccc([N+](=O)[O-])o1)O2` the value was -49.4% (active).
As for `Cc1cccc(-c2cc(O)c(C(=O)N3CCOCC3)s2)c1`, the growth is 14.1%.
The result for `CCOc1ccc(Br)cc1/C=C(\C#N)c1ccc([N+](=O)[O-])cc1` reads 51.7%; that for `COc1cc(/C=C/c2cc(/C=C/c3ccc(O)c(OC)c3)nc(N)n2)ccc1O`, -35% (active).
On to `Cn1c2ccccc2c2nnc(N/N=C/c3ccccn3)nc21`, for which the growth was -25.1% (active).
Turning to `Cc1ccc2nc3ccccc3c(NCc3ccc(Cl)cc3)c2c1`, the growth was -21.7% (active).
With `CCCCNCC(O)c1cc(-c2ccc(C(F)(F)F)cc2)nc(-c2ccc(C(F)(F)F)cc2)c1` (centres undefined), the growth is -87.9% (active).
Consider `CCCCC[n+]1ccc(SCC(=O)N(C)c2ccc(Oc3ccccc3)cc2)c2ccccc21`, for which the growth was 38.9%.
